The whole screen tested about 390,000 compounds, of which about 4,000 (1%) were called active. Inconclusive results (about 4%) are left out. Calls follow the shape of the dose curve; as a rule, active = well fitted inhibition curve with a large enough effect; inconclusive = small, poorly fitted or top-dose-only effect; inactive = no such curve, though single readings can be large or run the other way. For the sample, actives were picked, then their nearest neighbours and some compounds at random.
target: Thioredoxin reductase 1, cytoplasmic (Rattus norvegicus) (UniProt O89049); experiment: qHTS Assay for Inhibitors of Mammalian Selenoprotein Thioredoxin Reductase 1 (TrxR1): qHTS; settings: recombinant rTrxR1, NADPH fluorescence consumption, selenite substrate; series mostly up to 114 µM; activity change, negative = inhibition: at the top concentration; also: nearly all actives have a fitted effect of over 65% in size
From the text: The selenoprotein thioredoxin reductase (TrxR; EC 1.8.1.9) is a FAD containing homodimeric pyridine nucleotide-disulfide oxidoreductase with many cellular roles. Together with NADPH and its prime substrate thioredoxin (Trx), the enzyme forms the core of the Trx system. The mammalian Trx system exerts a wide spectrum of functions including redox regulation, antioxidant defense, regulation of transcription factors as well as support of cell growth and replication. Many of these functions involve the reduction of Trx, which may subsequently reduce a number of different substrates including ribonucleotide reductase, peroxiredoxins or NFkB. Mammalian TrxR itself also has a broad substrate specificity, reducing both protein and non-protein substrates, including low molecular weight compounds such as dehydroascorbate, lipoic acid, ubiquinone, and juglone. In addition, several drugs in clinical use for anticancer treatment are indeed known to target TrxR1.
This BioAssay is a validation of an NADPH fluorescence-based, dual-purpose qHTS rTrxR1 assay designed to find potential inhibitors and substrates of rTrxR1. For this particular BioAssay, actives are potential inhibitors. See related BioAssay for substrate data deposition.
NIH Molecular Libraries Probe Production Network [MLPCN]
NIH Chemical Genomics Center [NCGC]
Assay Provider: Elias Arner, Karolinska Institute
Assay protocol: 2 uL of reagents (buffer in column 4 as negative control and 90 nM rTrxR1 in columns 1-3 and 5-48) were dispensed into Greiner black solid-bottom 1,536-well assay plates, followed by 1 uL of NADPH (400 uM final concentration) to each well. The plates were centrifuged at 1000 rpm for 15 seconds and subsequently incubated for 5 min at room temperature (~22 deg C) to allow for rTrxR1 reduction. Compounds (23 nL) were then transferred via Kalypsys pin tool equipped with 1536-pin array (10 nL slotted pins, V&P Scientific, San Diego, CA). In addition, a duplicate 2-fold serial dilution of the control compounds auranofin, a known gold-based TrxR1 inhibitor, and juglone (5-hydroxy-1,4-naphthoquinone), a natural TrxR1 substrate, were pin-transferred to columns 2 and 3, respectively. After incubation for 15 min at room temperature (~22 deg C), 1 uL of selenite (400 uM final concentration) were dispensed to each well. The plate was immediately transferred to a ViewLux high-throughput CCD imager (PerkinElmer), wherein kinetic measurements of NADPH fluorescence (Ex 340 nm, Em 450 nm) were acquired (8 minute kinetic read, see Table 1). Read 1 was utilized to assess the capacity of a compound to serve as an rTrxR1 substrate, i.e. a decrease in NADPH fluorescence compared to the no-compound background is an indication of a substrate behavior for that particular compound. For inhibitory activity of a compound, delta values, computed as the difference in fluorescence intensity between the first and last reads of an 8-minute time kinetic window, were used. All reagents were diluted in an assay buffer consisting of 50 mM Tris-HCl, pH 7.5, 2 mM EDTA, and 0.01% Tween-20.
Throughout the screen, reagent bottle and all liquid lines were made light-tight to minimize reagent degradation. All screening operations were performed on a fully integrated robotic system (Kalypsys, San Diego, CA) containing one RX-130 and two RX-90 anthropomorphic robotic arms (Staubli, Duncan, SC). Library plates were screened starting from the lowest and proceeding to the highest concentration, and a 'double-pinning' step of the highest concentration was required to access higher concentrations of compounds. Vehicle-only plates, with DMSO being pin-transferred to the columns 5-48, were inserted uniformly at the beginning and the end of each library in order to monitor and record any shifts in the background, which can be affected by reagent dispensers or loss in enzyme activity over time. […]
% is scaled to controls: 0 for no effect and ±100 for the full control effect; potency is read from the fitted curve at half-maximal effect.

Sequence of Thioredoxin reductase 1, cytoplasmic (Rattus norvegicus) (O89049 whole entry, looked up): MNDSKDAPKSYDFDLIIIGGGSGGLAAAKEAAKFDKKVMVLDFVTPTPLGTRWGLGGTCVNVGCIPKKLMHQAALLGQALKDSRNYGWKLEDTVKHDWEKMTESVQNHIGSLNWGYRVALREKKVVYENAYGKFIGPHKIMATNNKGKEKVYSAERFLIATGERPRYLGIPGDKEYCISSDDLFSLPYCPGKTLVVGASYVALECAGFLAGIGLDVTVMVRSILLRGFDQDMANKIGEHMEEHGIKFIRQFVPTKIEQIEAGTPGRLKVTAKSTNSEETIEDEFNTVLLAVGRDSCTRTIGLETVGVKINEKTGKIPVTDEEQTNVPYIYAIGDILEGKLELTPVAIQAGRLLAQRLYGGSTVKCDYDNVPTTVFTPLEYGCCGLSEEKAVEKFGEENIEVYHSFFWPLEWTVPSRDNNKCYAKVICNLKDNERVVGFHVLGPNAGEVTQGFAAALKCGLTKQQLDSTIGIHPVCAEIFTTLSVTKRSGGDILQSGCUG

Activity change, negative = inhibition, inactive:
O=C(NCC1CC1)C1(C(F)(F)F)C/C(=C\CCO)CCCO1 (stereo unspecified) 18.4% [at 57.1 µM]
COc1ccc(Cl)cc1NC(=O)CCn1c(=O)c2cccn2c2ccccc21 13.6%
Oc1ccc(N2CCN(C(=S)NCc3ccccc3)CC2)cc1 1.02% [at 57.1 µM]
Cc1cc(C)c2oc(C(=O)Nc3c(C(=O)Nc4ccccc4)oc4ccccc34)cc(=O)c2c1 29%
CSc1ccccc1N1CCN(CCCCCC(=O)NC2CCCc3ccccc32)CC1 (stereo unspecified) 9.9% [at 57.1 µM]
COc1cc(-c2cc3n(C)c(C)c(CCC(=O)Nc4ccc(F)cc4)c(=O)n3n2)cc(OC)c1OC 41.7% [at 57.1 µM]
C=Cc1ccc(Cn2c(C(=O)OC)cc3sc(C)cc32)cc1 14.6%
O=C(C1COc2ccccc2O1)N(Cc1cccnc1)c1nc2c(F)cc(F)cc2s1 (stereo unspecified) 23.2% [at 57.1 µM]
Cc1ccc(S(=O)(=O)c2cn(Cc3ccccc3)c3cc(N4CCCC4)c(F)cc3c2=O)c(C)c1 32.3%
O=C(Nc1ccc([N+](=O)[O-])cc1)c1cnn2c1NC(=C1CC1)C=C2C(F)F 21.2%
Cn1c(=O)oc2cc(S(=O)(=O)CCC(=O)NCCc3ccc(Cl)cc3)ccc21 4.76%
O=C(NCc1ccccc1Cl)C1=Cc2cc(Br)ccc2OC1 2.89% [at 57.1 µM]
COc1ccc(NC(=O)c2ccc3nc(CCc4ccccc4)oc3c2)c(OC)c1 22.7% [at 57.1 µM]
COc1ccc(N=Nc2c(-c3ccc(OC)cc3)[nH]oc2=O)cc1 19.7% [at 57.1 µM]
COc1ccccc1-c1noc(CSc2nnc(-c3ccccc3)n2-c2ccc(C)c(C)c2)n1 16.3%
Cc1cccc(S(=O)(=O)c2cn(Cc3ccccc3)c3cc(N4CCOCC4)c(F)cc3c2=O)c1 17.5%
CCC(=O)N1CCc2cc(S(=O)(=O)NC(C(=O)NCCc3ccc(C)cc3)C(C)C)ccc21 (stereo unspecified) 19%
COc1ccc(C(=O)COC(=O)COc2ccc(C)c(C)c2)cc1 -3.4%
CSc1nc(-c2ccc(F)cc2)nc2c1Cc1c(CO)cnc(C)c1O2 21.4%
O=C(N1CCOCC1)N1CCOCC1 32.6%
COc1cccc(Cn2c(SCc3ccc(C(=O)N4CCCCC4)cc3)nc3ccncc32)c1 -22.6%
CC(=O)OCC(NC(=O)C(Cc1ccccc1)NC(=O)OC(C)(C)C)C1OC(n2ccc(=O)[nH]c2=O)C(OC(C)=O)C1OC(C)=O (stereo unspecified) 8.07%
CC1CC(=NNC(=O)C2COc3ccccc3O2)CC(C)(C)C1 (stereo unspecified) 18.3%
O=C(NCCC1=CCCCC1)c1ccc2c(c1)N(Cc1ccccc1F)C(=O)c1ccccc1S2(=O)=O 41.9%
Nc1ncnc2c1c(I)cn2[C@@H]1C[C@H](N)[C@@H](O)[C@H]1O 15.3% [at 57.1 µM]
C=C1CCN(C(CC(C)C)C(=O)N2CCOCC2)S(=O)(=O)c2ccccc21 (stereo unspecified) -0.716%
COCCNc1nnc(SCC(=O)NNC(=O)c2ccco2)s1 -14.3%
COc1ccc([N+](=O)[O-])cc1NC(=O)COC(=O)/C=C/c1ccco1 4.25%
Cc1ccc(/C=C/C(=O)OCC(=O)NCc2ccc(Cl)cc2)o1 -13.7%
COC(=O)C(CC(C)C)NS(=O)(=O)c1cc(Br)ccc1Br (stereo unspecified) 4.6%
O=C(CCC1N=C2c3ccccc3N=C(SCc3ccccc3F)N2C1=O)NCCc1ccccc1 (stereo unspecified) 6.07% [at 57.1 µM]
CCOc1ccc(N2C(=O)CC(N(CCc3ccc(OC)c(OC)c3)C(=S)Nc3ccccc3)C2=O)cc1 (stereo unspecified) -11.6%
O=C(CC1N=C2c3ccccc3N=C(SCc3ccc(F)cc3)N2C1=O)NCc1cccs1 (stereo unspecified) 1.84% [at 57.1 µM]
CCOC(=O)C1=C(NC(=S)NC(=O)c2ccccc2)c2ccccc2CC1(C)C -24.4%
CC(C)(C)c1ccc(C(CC(=O)O)NS(=O)(=O)Cc2ccccc2)cc1 (stereo unspecified) 26.7%
O=S(=O)(c1cc(Cl)ccc1Cl)N1CCN(Cc2ccco2)CC1 -4.98%
CCc1ccc(N(CC)C(=O)CCn2cnc3onc(-c4ccc(F)cc4)c3c2=O)cc1 9.72%
COc1ccccc1NC(=O)N(O)C1(C#N)CCCCC1 0.82%
CCOC(=O)c1ccc(NC(=O)C2CC(=O)NC(=Nc3ccc(C)c(C)c3)S2)cc1 (stereo unspecified) 3.72%
CCN(CC)/[N+]([O-])=N/OCOC(=O)Cc1c(C)n(C(=O)c2ccc(Cl)cc2)c2ccc(OC)cc12 13.3% [at 0.457 µM]
COc1cn(CC(=O)Nc2cccc(C)c2C)c(CN2CCCCC2)cc1=O 8.52% [at 57.1 µM]
Cc1ccc(C2=C/C(=C\c3cccnc3)C(=O)O2)cc1 31.3%
Cc1cccc(-n2ncc(C(=O)N3CCN(c4ccc(Cl)cc4)CC3)c2C2CCN(C(=O)OC(C)(C)C)CC2)c1 5.36%
Cc1ccc(N(CC(=O)NCC(C)c2ccccc2)S(=O)(=O)N(C)C)cc1 (stereo unspecified) 9.43% [at 57.1 µM]
CCn1c(CNC(=O)C23CC4CC(CC(C4)C2)C3)nnc1SCC(=O)Nc1ccc(OC)cc1 -3.1%
Cc1cccc(NC(=O)CSc2nc3c([nH]c4ccccc43)c(=O)n2-c2cc(C)cc(C)c2)c1 16% [at 57.1 µM]
COc1ccccc1CN1CCNC(=O)C1CC(=O)N(C)CC1CCOCC1 (stereo unspecified) -27.5%
CCOc1ccc(CNC(=O)c2ccc(CS(=O)c3ccccc3)o2)cc1 (stereo unspecified) 21.2%
COc1ccc(Cn2cc(C(=O)c3ccc(C)cc3)c(=O)c3cc(OC)c(OC)cc32)cc1 21.9%
CC(C)c1ccc(NC(=O)CN(C)S(=O)(=O)c2ccc3c(c2)c(=O)n(C)c(=O)n3C)cc1 -3.44%
COc1ccc(-c2nc(C)c(CCNC(=O)c3ccc(C(F)(F)F)cc3)s2)cc1OC 14.7% [at 57.1 µM]
O=c1cc(-c2ccccc2)n2c(SCc3ccccc3)nnc2[nH]1 0.137% [at 57.1 µM]
COc1ccc(CCn2cc3c(c2-c2ccc(Br)cc2)c(=O)n(C)c(=O)n3C)cc1OC 19.2%
Cn1c(=O)c2cn(-c3cccc4ccccc34)cc2n(C)c1=O -9.19%
CC(CCc1ccccc1)NC(=O)c1cnc(Cl)c(Cl)c1 (stereo unspecified) 32.7%
Cc1ccccc1-c1nc(CS(=O)(=O)CC(=O)Nc2cc(Cl)cc(Cl)c2)c(C)o1 6.11%
Cc1ccc(OCC(=O)Nc2cccc3c2CCCC3)cc1C 7.88%
CCCN1CCC(=O)N(C(CSc2ccc(C)cc2)Cc2ccccc2)CC1 (stereo unspecified) -13.5%
Cc1ccc(C=O)cc1Cl 27.3%
Cc1cc(-c2n[nH]c(=S)n2-c2ccc(C)c(C)c2)no1 -26.4%
Nc1ccc(/C=C/c2ccnc3ccccc23)c([N+](=O)[O-])c1 2.67%
NC(=O)CSc1oc(-c2cccs2)nc1S(=O)(=O)c1ccccc1 7.07% [at 57.1 µM]
COc1ccc(NC(=O)COCc2cc(-c3ccco3)on2)cc1 23.4% [at 57.1 µM]
O=C(Cc1ccccc1)Nc1sc2c(c1C(=O)Nc1ccc(Br)cc1)CCC2 9.27%
CCOc1ccccc1NC(=O)CCn1cnnn1 -3.59% [at 57.1 µM]
Cc1ccsc1CN(C(=O)c1oc2ccc(Br)cc2c1C)C1CCS(=O)(=O)C1 (stereo unspecified) 18.8%
COc1cccc(C(=O)Nc2ccc3oc(-c4ccc5ccccc5c4)nc3c2)c1 40.9%
Cc1ccc2oc(C(=O)Nc3ccc(S(=O)(=O)N4CCCCCC4)cc3)cc(=O)c2c1 24.7%
C=C1C=C(C(F)F)n2ncc(C(=O)NCCc3ccccc3OC)c2N1 1.89%
O=[N+]([O-])c1cccc(/C([O-])=C(/C(=S)Nc2ccccc2F)[n+]2ccccc2)c1 10.2% [at 57.1 µM]
CCOc1ccc(C2c3[nH]c4ccccc4c3CCN2Cc2cccn2-c2ncccn2)cc1 (stereo unspecified) -8.64%
CCc1ccc(NS(=O)(=O)c2ccc3[nH]cc(C(=O)NCCc4cccc(C)c4)c(=O)c3c2)cc1 40.2% [at 57.1 µM]
Clc1ccccc1CSc1nncn2c1cc1occc12 16.1%

Potency, inactive:
Cc1ccc(C)c(S(=O)(=O)c2nnn3c2nc(N2CCOCC2)c2sccc23)c1
Cn1c(=O)cc(OCC(=O)N2CCN(c3ccccc3)CC2)c2ccccc21
CCOc1cc2[nH]c(=S)n(Cc3ccc(C(=O)N4CCN(C)CC4)cc3)c(=O)c2cc1OCC

Potency, active:
CSc1ccccc1NC(=O)CCS(=O)(=O)c1nc(-c2cccs2)cc(C(F)(F)F)n1 14.1 µM
COc1ccc(-c2nc(CS(=O)CC(=O)N3CCc4ccccc4C3)c(C)o2)cc1 (stereo unspecified) 7.94 µM
COc1ccc2c(c1OC)C(=O)OC2Nc1nc(-c2ccccc2)cs1 (stereo unspecified) 4.47 µM
Brc1ccc(C2=CC(c3ccco3)n3ncnc3N2)cc1 (stereo unspecified) 39.8 µM
CCOc1ccc(N(Cc2ccccc2)C(=O)c2nc(S(C)(=O)=O)ncc2Cl)cc1 2.24 µM
COc1ccccc1NC(=O)/C=C/C(N)=O 12.6 µM
CSc1nnc(NC(=O)c2nc(S(=O)(=O)Cc3ccc(C)cc3)ncc2Cl)s1 15.8 µM
O=S(=O)(Nc1ccc2nc(-c3ccco3)[nH]c2c1)c1ccccc1 56.2 µM
Cc1cccc(CS(=O)(=O)c2ncc(Cl)c(C(=O)Nc3ccc(F)cc3)n2)c1 7.94 µM
C=COC(=O)N1CCN(/[N+]([O-])=N/Oc2ccc([N+](=O)[O-])cc2[N+](=O)[O-])CC1 10 µM
COc1ccc(N=C2C=CC(=O)O2)cc1 10 µM
COc1ccc(Br)cc1C1C2C=CCC(C)C2C(=O)N1Cc1ccccc1 (stereo unspecified) 22.4 µM
Cc1cccc(NC(=O)c2nc(S(=O)(=O)Cc3ccccc3)ncc2Cl)c1 5.62 µM
COc1ccc(-c2cc(C(F)(F)F)nc(S(C)(=O)=O)n2)cc1OC 17.8 µM
CCN1CCC(O)(/C=C/c2ccc(C)cc2)C(C(=O)/C=C/c2ccc(C)cc2)C1 (stereo unspecified) 1.26 µM
COc1ccc2c(c1)CCc1c(C(=O)N3CCCC3)noc1-2 35.5 µM
Cc1ccc(CNC(=O)C2(C(F)(F)F)C/C(=C\Cc3ccccc3)CCCO2)o1 (stereo unspecified) 28.2 µM
CCN1CCN(C(c2cccnc2)c2cc(Cl)c3cccnc3c2O)CC1 (stereo unspecified) 4.47 µM
CC1=C/C(=N\OS(=O)(=O)c2ccccc2)C=CC1=O 1.78 µM
Cc1cc(NC(=O)CCS(=O)(=O)c2ccc(F)cc2)no1 44.7 µM

— PubChem BioAssay AID588453 (National Center for Advancing Translational Sciences (NCATS), 2011)
